Sampled rows, rich in hits. Any-hit rate of the full collection: about 0.5%.
E coli growth-1: E. coli growth inhibition, primary screen, OD600 | Escherichia coli growth, 23 h; stronger effect = lower value | OD600 absorbance (no concentration beside the values) | 330,000 tested, 0.21% active | AID 1053175, 2014;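 active means OD600 absorbance below the run mean of sample wells minus 3.6 SD, in any replicate, cut at about 0.56 in these data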
Tat export inh: E. coli Tat export inhibitors, primary screen, MC4100, TorA-mCherry reporter, fluorescence, single point; inhibition, % at 10 µM; 340,000 tested, 0.036% active;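 active means mean replicate inhibition at least 50% and at least half of replicates individually reaching 50%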;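 further: exported cargo escapes ClpAP degradation while cytoplasmic cargo is degraded and loses fluorescence; 0% = median of neutral control wells and 100% = median of NaSCN control wells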
AddAB inh: growth inhibition of E. coli expressing H. pylori AddAB, primary screen, AddAB inhibitor project, absorbance | inhibition, % at 11.9 µM | 330,000 tested, 0.29% active | AID 435030, 2010; in the data active means inhibition above about 12%;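 further: 0% = vehicle wells of infected cells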
E coli growth-2: E. coli V3065 growth inhibition, primary screen, counter-screen for AddAB inhibitor project, absorbance, OD600 | 18 h | inhibition, % at 11.9 µM | AID 449728, 2010 | 330,000 tested, 0.27% active;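 active means inhibition above the campaign's mean inhibition across all tested compounds plus 3 SD, cut at about 9.9% in these data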;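 further: uninfected addAB+ strain grown without phage in ampicillin broth; 0% = DMSO wells and 100% = ciprofloxacin 0.95 µg/ml wells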
phage Ecoli inh: growth loss of phage-infected E. coli, primary screen, RecBCD inhibitor project, absorbance, with phage, HTS; inhibition, % at 11.9 µM; AID 651602, 2012; 360,000 tested, 0.26% active; in the data active means inhibition above about 11%
RecBCD conf: growth loss of phage-infected RecBCD+ E. coli, confirmation, RecBCD inhibitor project, absorbance, E. coli V66, T4 gene 2 phage; 890 tested, 45% active; shares compounds with phage Ecoli inh; E. coli V66 + T4 2- phage, growth OD; AID 651982, 2013; inhibition, % at 11.9 µM;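 active means mean inhibition over triplicates exceeding the hit threshold derived in the original primary screen, cut at about 11% in these data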
Ecoli viability: E. coli viability inhibition, counter-screen for RecBCD inhibitor project, absorbance, high throughput; 890 tested, 29% active; inhibition, % at 11.9 µM; AID 651983, 2013; absorbance (OD) growth; shares compounds with phage Ecoli inh; in the data active means inhibition above about 20%;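 further: E. coli strain V66 grown with compound alone and no phage infection; 0% = bacteria with DMSO vehicle only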
AddAB counter: growth loss of phage-infected AddAB-carrying E. coli, confirmation, counter-screen for RecBCD inhibitor project, absorbance, E. coli V3065, T4 phage. 890 tested, 45% active. E. coli expressing H. pylori AddAB + T4 phage, OD growth; gene 2 mutant T4, recBCD-deleted host. inhibition, % at 11.9 µM. shares compounds with phage Ecoli inh;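 active means mean inhibition above the solvent-only control wells' mean plus 3 SD, cut at about 22% in these data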;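 further: higher means less bacterial growth from phage killing when AddAB is blocked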
Active calls of the source: *; nt = not tested or not shown; ! = repeats disagree.

SMILES	E coli growth-1	Tat export inh	AddAB inh	E coli growth-2	phage Ecoli inh	RecBCD conf	Ecoli viability	AddAB counter
CN(C)[C@@H]1C(=O)C(C(N)=O)=C(O)[C@@]2(O)C(=O)C3=C(O)c4c(O)cccc4[C@@](C)(O)C3[C@H](O)C12 (some centres not stated)	nt	149.8*!	0.4	-0.2	97.8*	101.1*	102.4*	102.4*
CCOC(=O)[C@]12Cc3cc(OC)ccc3C1N(Cc1ccccc1)C(=O)c1ccccc12 (some centres not stated)	0.698	nt	nt	nt	nt	nt	nt	nt
COC(=O)C1=C(c2ccc(OC)c(OC)c2)CC2CCC1N2C(=O)NCCCOC(C)C (configuration not stated)	0.697	nt	nt	nt	nt	nt	nt	nt
CN(C)[C@@H]1C(=O)C(C(N)=O)=C(O)[C@@]2(O)C(=O)C3=C(O)c4c(O)cccc4[C@@](C)(O)[C@H]3C[C@@H]12	nt	nt	-0.8	-0.9	nt	nt	nt	nt
COC(=O)C1=C(c2ccc(OC(F)(F)F)cc2)CC2CCC1N2C(=O)N1CCCC1 (configuration not stated)	0.667	nt	nt	nt	nt	nt	nt	nt
CN(C)[C@@H]1C(=O)C(C(N)=O)=C(O)[C@@]2(O)C(=O)C3=C(O)c4c(O)ccc(Cl)c4[C@@](C)(O)C3C[C@@H]12 (some centres not stated)	nt	150.3*	nt	nt	99.1*	101.2*	103.6*	105.4*
CC(Cc1ccccc1)NC(=O)CCCCC(=O)NC(C)Cc1ccccc1 (configuration not stated)	nt	1.4	0.0	0.4	13.9*	-3.2	-2.4	-2.2
O=[N+]([O-])c1ccc(N2CCOCC2)c2c1no[n+]2[O-]	nt	nt	nt	nt	16.8*	10.7	13.1	97.8*
O=C(Cn1cc(C(=O)c2ccccc2F)c2ccccc21)NCc1ccco1	0.655	-3.9	1.7	2.5	0.0	nt	nt	nt
C=C[C@]12CN(C)C3C4COC(CC41)[C@]1(C(=O)Nc4ccccc41)C32 (some centres not stated)	0.715	nt	nt	nt	nt	nt	nt	nt
O=[N+]([O-])c1oc2ccc3ccccc3c2c1CCO	nt	-7.9	nt	nt	99.6*	103.7*	105.0*	103.3*
O=[N+]([O-])c1ccc(N2CCOCC2)c2cccnc12	0.694	-2.1	2.2	1.8	3.9	nt	nt	nt
CN1C2CCC1CC(OC(=O)C1C=Nc3ccccc31)C2 (configuration not stated)	0.654	nt	nt	nt	nt	nt	nt	nt
Oc1cc(Cl)c(Cl)c(Cl)c1Cl	nt	-9.2	nt	nt	13.4*	13.9*	18.8	17.4
Cc1cc2c(C(C)C)c(O)c(O)c(C=O)c2c(O)c1-c1c(C)cc2c(C(C)C)c(O)c(O)c(C=O)c2c1O	nt	nt	nt	nt	15.0*	5.3	5.2	7.0
COCCNC(=O)Cn1cc(C(=O)c2ccccc2F)c2ccccc21	0.648	-0.8	-2.2	-1.3	43.6*	-1.7	-2.1	-3.0

From PubChem BioAssay
